In PubChem BioAssay (EPA / NIEHS):
Inconclusive results are not listed. Calls of active or inactive are those of the source. Rule for the calls, unless noted: active = hit-call score of the fitted dose curve at least 0.9, where 1 is the maximum; inconclusive = response in the unintended direction; inactive = score below 0.9.

Legend:
[1] = ATG_TAL_CIS: Attagene CIS-FACTORIAL HepG2 Assay for human TAL Basal Promoter (AID 2282966; active = hit-call score of the fitted dose curve at least 0.9, where 1 is the maximum; inactive = score below 0.9;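 note: background control endpoint measuring basal TAL promoter reporter mRNA not a specific factor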); details: HepG2 Attagene cis-factorial TAL promoter reporter; actives raise or lower the signal
Outline: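 After 24 hours of chemical exposure, transfected HepG2 cells yielded RNA that was converted to 6-FAM-labelled, HpaI-digested reporter fragments for capillary electrophoresis. Values derive from bidirectional fitting against DMSO controls.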

[2] = ATG_TGFb_CIS: Attagene CIS-FACTORIAL HepG2 Assay for human Transforming Growth Factor (TGF) (AID 2282967; active = hit-call score of the fitted dose curve at least 0.9, where 1 is the maximum; inactive = score below 0.9); details: HepG2 Attagene CIS TGFb reporter, mRNA transcription; actives raise or lower the signal
Outline: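 Readout: fluorescently labeled reporter cDNA fragments resolved by capillary electrophoresis after RT-PCR. Transfected HepG2 cells dosed for 24 h; endogenous TF activity at TGFB1-linked cis element; gain or loss fitted relative to DMSO.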

[3] = ATG_VDRE_CIS: Attagene CIS-FACTORIAL HepG2 Assay for human Vitamin D Receptor Element (VDRE) (AID 2282968; active = hit-call score of the fitted dose curve at least 0.9, where 1 is the maximum; inactive = score below 0.9); details: HepG2 VDRE cis-reporter transcription, actives raise or lower the signal
Outline: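 Measures endogenous factor activity through cis-element-driven reporter transcripts in transiently transfected HepG2. Cells are treated 24 h; reporter mRNA is quantified by RT-PCR and capillary electrophoresis; fitting is bidirectional.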

[4] = biological target: Nuclear receptor subfamily 1 group I member 3 (Homo sapiens) (UniProt Q14994); experiment: ATG_CAR_TRANS: Attagene TRANS-FACTORIAL HepG2 Assay for human Constitutive Androstane Receptor (CAR) (AID 2282969); details: HepG2 Attagene TRANS-FACTORIAL CAR reporter;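 note: activators raise reporter mRNA above DMSO so AC50 marks induction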
Outline: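 Signal is reporter mRNA induction relative to DMSO, measured 24 h after dosing by RT-PCR with fluorescent primer extension and capillary electrophoresis. Human HepG2 liver cells carried transiently transfected chimeric NR-Gal4/GAL4-UAS reporter constructs.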

[5] = biological target: Estrogen receptor (Homo sapiens) (UniProt P03372); experiment: ATG_ERa_TRANS: Attagene TRANS-FACTORIAL HepG2 Assay for human Estrogen Receptor alpha (ERa) (AID 2282970); details: HepG2 Attagene TRANS ERa GAL4 reporter, mRNA
Estrogen receptor (Homo sapiens), sequence (P03372 whole entry, looked up, the tested form may be a part): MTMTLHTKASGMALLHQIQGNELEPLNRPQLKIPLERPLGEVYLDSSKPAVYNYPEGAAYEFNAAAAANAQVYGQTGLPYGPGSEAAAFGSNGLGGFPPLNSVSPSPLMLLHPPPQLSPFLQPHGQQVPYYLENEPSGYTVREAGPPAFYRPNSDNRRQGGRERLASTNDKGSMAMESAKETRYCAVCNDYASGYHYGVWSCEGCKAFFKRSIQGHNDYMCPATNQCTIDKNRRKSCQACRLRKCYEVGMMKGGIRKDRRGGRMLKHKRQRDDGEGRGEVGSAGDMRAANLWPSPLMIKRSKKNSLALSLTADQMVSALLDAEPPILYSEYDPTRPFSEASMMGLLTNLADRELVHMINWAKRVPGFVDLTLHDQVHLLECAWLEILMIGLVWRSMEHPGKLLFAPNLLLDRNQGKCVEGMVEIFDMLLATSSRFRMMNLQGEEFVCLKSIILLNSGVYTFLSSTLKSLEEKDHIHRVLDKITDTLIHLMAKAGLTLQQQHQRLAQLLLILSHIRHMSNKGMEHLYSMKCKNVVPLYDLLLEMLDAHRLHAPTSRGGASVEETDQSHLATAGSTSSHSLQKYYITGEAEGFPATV
Outline: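 Liver-derived HepG2 cells expressing chimeric nuclear receptor-Gal4 proteins from transient transfection were exposed for 24 hours. Gain of reporter mRNA signal versus DMSO, read by capillary electrophoresis of FAM-labelled PCR products, was recorded.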

[6] = biological target: X-box-binding protein 1 (Homo sapiens) (UniProt P17861); experiment: ATG_Xbp1_CIS: Attagene CIS-FACTORIAL HepG2 Assay for human X-box Binding Protein 1 (XBP1) (AID 2282972; active = hit-call score of the fitted dose curve at least 0.9, where 1 is the maximum; inactive = score below 0.9); details: HepG2 XBP1 cis-element reporter, Attagene multiplex; actives raise or lower the signal
Outline: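 Human hepatoma HepG2, cis-element reporter system, 24 h treatment; mRNA quantified by RT-PCR/CE fluorescence; fit relative to DMSO.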

[7] = ATG_GAL4_TRANS: Attagene TRANS-FACTORIAL HepG2 Assay for GAL4 (Internal Marker) (AID 2282976); details: HepG2 Attagene TRANS GAL4 internal marker reporter
Outline: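 First, HepG2 cells were transfected with reporter units under GAL4-UAS control. Next, they were treated with chemical for 24 h. Finally, RNA was reverse-transcribed, PCR-amplified, FAM-labelled and resolved by capillary electrophoresis, with induction scored against DMSO.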

[8] = biological target: Glucocorticoid receptor (Homo sapiens) (UniProt P04150); experiment: ATG_GR_TRANS: Attagene TRANS-FACTORIAL HepG2 Assay for human Glucocorticoid Receptor (GR) (AID 2282978); details: HepG2 Attagene TRANS GR reporter, mRNA transcription;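 note: activators score as hits since higher reporter transcript over DMSO is fitted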
Glucocorticoid receptor (Homo sapiens), sequence (P04150 whole entry, looked up, the tested form may be a part): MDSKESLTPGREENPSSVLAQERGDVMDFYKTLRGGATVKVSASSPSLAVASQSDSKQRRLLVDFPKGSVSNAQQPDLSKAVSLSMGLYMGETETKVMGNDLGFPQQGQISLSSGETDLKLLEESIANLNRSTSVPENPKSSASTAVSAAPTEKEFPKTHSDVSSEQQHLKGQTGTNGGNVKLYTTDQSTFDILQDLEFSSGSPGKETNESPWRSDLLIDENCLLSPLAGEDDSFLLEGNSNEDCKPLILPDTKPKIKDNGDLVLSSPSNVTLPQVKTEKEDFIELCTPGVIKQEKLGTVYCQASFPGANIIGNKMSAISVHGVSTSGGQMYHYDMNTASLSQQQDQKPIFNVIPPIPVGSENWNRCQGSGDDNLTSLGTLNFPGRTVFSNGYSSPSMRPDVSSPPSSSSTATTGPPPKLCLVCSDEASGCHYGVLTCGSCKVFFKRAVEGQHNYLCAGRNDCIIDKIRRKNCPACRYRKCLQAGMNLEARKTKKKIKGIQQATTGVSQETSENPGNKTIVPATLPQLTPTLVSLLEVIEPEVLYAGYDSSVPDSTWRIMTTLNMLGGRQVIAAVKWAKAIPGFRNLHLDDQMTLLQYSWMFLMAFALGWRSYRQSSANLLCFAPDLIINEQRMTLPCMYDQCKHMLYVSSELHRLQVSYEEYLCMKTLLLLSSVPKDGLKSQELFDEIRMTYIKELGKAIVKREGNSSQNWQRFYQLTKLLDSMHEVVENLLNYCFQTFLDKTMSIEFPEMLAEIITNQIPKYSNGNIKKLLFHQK
Outline: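 HepG2 cells transiently transfected with GAL4-UAS reporter units and exogenous GR-Gal4 chimera, dosed 24 h. Reporter mRNA by RT-PCR, FAM labeling, HpaI digest and capillary electrophoresis; gain-of-signal fit versus DMSO.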

[9] = ATG_M_06_TRANS: Attagene TRANS-FACTORIAL HepG2 Assay for M06 Transcription Factor (Internal Marker) (AID 2282983); details: HepG2 Attagene TRANS M06 internal marker reporter;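 note: reporter transcript level by RT-PCR then capillary electrophoresis fluorescence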
Outline: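 Background control endpoint: reporter mRNA from transiently transfected HepG2 after 24 h dosing, detected by RT-PCR with capillary electrophoresis fluorescence. Analysed for gain versus DMSO.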

[10] = ATG_M_32_TRANS: Attagene TRANS-FACTORIAL HepG2 Assay for M32 Transcription Factor (Internal Marker) (AID 2282984); details: HepG2 Attagene TRANS M32 internal marker reporter;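 note: transcript level of a background control reporter unit measured by RT-PCR and capillary electrophoresis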
Outline: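 Cell-based TRANS-format assay in HepG2: exogenous chimeric GAL4 reporter units transiently expressed, compounds applied 24 h. Reporter mRNA detected by RT-PCR plus capillary electrophoresis; this readout is an internal background marker.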

[11] = biological target: Nuclear receptor subfamily 4 group A member 2 (Homo sapiens) (UniProt P43354); experiment: ATG_NURR1_TRANS: Attagene TRANS-FACTORIAL HepG2 Assay for human Nuclear Receptor Related Protein 1 (NURR1) (AID 2282985); details: HepG2 Attagene TRANS reporter, mRNA readout
Nuclear receptor subfamily 4 group A member 2 (Homo sapiens), sequence (P43354 whole entry, looked up, the tested form may be a part): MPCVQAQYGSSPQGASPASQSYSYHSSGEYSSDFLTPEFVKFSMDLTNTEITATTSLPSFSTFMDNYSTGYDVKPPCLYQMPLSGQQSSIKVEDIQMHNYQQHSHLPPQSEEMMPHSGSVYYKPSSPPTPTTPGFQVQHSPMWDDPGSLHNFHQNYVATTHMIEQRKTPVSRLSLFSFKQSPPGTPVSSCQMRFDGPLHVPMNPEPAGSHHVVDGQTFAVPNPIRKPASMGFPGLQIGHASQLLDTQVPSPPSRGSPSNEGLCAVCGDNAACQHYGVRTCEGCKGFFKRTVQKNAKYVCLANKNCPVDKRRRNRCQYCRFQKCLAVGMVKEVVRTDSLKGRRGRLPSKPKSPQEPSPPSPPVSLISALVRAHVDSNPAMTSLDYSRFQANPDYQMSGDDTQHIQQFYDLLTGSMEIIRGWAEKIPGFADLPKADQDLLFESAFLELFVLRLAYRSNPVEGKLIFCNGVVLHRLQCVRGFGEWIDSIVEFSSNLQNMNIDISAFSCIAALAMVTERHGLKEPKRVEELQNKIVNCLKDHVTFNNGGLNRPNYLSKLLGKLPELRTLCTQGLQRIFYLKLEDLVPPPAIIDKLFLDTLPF
Outline: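 Measures transcriptional activation by an exogenous NR-Gal4 chimera in transfected HepG2 liver cells. After 24 h, reporter RNA is reverse-transcribed, amplified and resolved by capillary electrophoresis; DMSO defines baseline.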

[12] = biological target: Transcriptional activator Myb (Homo sapiens) (UniProt P10242); experiment: ATG_Myb_CIS: Attagene CIS-FACTORIAL HepG2 Assay for human Myeloblastosis (Myb) Proto-Oncogene Transcription Factor (AID 2282986; active = hit-call score of the fitted dose curve at least 0.9, where 1 is the maximum; inactive = score below 0.9); details: HepG2 Attagene CIS-FACTORIAL Myb reporter transcription; actives raise or lower the signal
Transcriptional activator Myb (Homo sapiens), sequence (P10242 whole entry, looked up): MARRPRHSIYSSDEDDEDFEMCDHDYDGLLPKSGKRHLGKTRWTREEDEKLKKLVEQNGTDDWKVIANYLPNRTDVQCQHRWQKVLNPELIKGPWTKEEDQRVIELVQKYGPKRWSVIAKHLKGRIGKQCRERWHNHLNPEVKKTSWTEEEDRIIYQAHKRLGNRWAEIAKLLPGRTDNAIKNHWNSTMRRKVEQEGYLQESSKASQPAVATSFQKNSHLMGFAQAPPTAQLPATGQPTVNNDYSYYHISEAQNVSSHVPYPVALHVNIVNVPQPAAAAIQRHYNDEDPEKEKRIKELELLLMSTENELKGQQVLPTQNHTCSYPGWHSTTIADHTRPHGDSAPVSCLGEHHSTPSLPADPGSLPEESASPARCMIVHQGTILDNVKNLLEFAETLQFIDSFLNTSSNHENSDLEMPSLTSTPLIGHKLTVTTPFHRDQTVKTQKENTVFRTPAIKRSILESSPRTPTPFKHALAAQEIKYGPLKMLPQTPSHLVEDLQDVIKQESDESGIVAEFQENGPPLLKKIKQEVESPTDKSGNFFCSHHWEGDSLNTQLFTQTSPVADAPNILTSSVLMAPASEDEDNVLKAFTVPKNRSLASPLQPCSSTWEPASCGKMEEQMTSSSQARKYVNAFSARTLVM
Outline: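 Transiently transfected HepG2 cells carrying a multiplexed cis-promoter reporter set report endogenous Myb activity after 24 h compound exposure. Reporter mRNA is read by RT-PCR with capillary electrophoresis of fluorescent products, fitted bidirectionally against DMSO.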

[13] = biological target: Nuclear respiratory factor 1 (Homo sapiens) (UniProt Q16656); experiment: ATG_NRF1_CIS: Attagene CIS-FACTORIAL HepG2 Assay for human Nuclear Respiratory Factor 1 (NRF1) Orphan Gene (AID 2282987; active = hit-call score of the fitted dose curve at least 0.9, where 1 is the maximum; inactive = score below 0.9); details: HepG2 NRF1 cis-element reporter, Attagene multiplex; actives raise or lower the signal
Nuclear respiratory factor 1 (Homo sapiens), sequence (Q16656 whole entry, looked up): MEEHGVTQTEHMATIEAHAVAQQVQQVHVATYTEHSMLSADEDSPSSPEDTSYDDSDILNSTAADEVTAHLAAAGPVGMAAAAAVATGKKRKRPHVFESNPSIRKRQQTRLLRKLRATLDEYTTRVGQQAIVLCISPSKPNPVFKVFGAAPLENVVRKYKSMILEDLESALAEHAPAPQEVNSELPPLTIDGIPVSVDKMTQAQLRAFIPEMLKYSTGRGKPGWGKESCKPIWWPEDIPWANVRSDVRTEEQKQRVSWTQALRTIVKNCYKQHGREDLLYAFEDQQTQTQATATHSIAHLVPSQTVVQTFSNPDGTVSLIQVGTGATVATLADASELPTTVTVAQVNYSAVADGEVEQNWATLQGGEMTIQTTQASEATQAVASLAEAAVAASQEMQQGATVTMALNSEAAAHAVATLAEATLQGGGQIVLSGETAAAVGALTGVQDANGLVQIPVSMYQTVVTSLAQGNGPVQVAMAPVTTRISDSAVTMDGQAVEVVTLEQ
Outline: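 HepG2 cells transiently transfected with multiple cis-regulated reporter units, exposed 24 h. Reporter mRNAs measured by RT-PCR, fluorescent labelling, HpaI digestion and capillary electrophoresis; bidirectional fitting against DMSO.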

[14] = biological target: Androgen receptor (Homo sapiens) (UniProt P10275); experiment: ATG_AR_TRANS: Attagene TRANS-FACTORIAL HepG2 Assay for human Androgen Receptor (AR) (AID 2282973); details: HepG2 Attagene TRANS-FACTORIAL AR reporter transcription
Androgen receptor (Homo sapiens), sequence (P10275 whole entry, looked up, the tested form may be a part): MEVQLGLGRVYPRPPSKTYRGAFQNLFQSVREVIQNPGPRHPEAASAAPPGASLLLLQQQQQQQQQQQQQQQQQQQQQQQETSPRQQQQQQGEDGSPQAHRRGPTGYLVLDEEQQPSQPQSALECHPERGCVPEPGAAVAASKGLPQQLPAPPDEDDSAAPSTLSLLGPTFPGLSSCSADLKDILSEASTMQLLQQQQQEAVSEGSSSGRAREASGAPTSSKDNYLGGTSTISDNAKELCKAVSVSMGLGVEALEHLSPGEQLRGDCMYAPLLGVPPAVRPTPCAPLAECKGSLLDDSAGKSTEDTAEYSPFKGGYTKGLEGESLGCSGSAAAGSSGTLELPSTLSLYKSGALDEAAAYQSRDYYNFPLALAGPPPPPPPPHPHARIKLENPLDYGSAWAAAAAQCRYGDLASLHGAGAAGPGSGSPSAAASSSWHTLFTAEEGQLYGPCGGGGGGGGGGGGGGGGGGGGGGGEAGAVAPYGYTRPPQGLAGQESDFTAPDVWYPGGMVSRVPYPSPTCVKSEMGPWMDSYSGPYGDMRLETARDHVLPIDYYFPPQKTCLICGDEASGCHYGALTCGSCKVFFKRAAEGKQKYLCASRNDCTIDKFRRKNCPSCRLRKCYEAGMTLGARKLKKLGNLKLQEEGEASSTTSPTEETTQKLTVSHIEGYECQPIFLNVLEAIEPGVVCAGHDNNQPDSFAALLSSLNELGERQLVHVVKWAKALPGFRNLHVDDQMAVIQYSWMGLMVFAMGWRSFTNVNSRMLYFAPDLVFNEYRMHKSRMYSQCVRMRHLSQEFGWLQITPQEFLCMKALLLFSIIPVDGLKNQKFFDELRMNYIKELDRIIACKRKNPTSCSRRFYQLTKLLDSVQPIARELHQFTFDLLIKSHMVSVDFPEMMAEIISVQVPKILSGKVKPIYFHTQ
Outline: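 Steps: transfect HepG2 with multiple GAL4-UAS reporter transcription units (TRANS format, exogenous NR-Gal4 protein); dose 24 h; isolate RNA, reverse-transcribe, PCR-amplify, FAM-label, HpaI-digest; resolve by capillary electrophoresis. Positive direction vs DMSO.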

[15] = ATG_M_19_TRANS: Attagene TRANS-FACTORIAL HepG2 Assay for M19 Transcription Factor (Internal Marker) (AID 2282974); details: HepG2 Attagene TRANS-FACTORIAL M19 internal marker reporter
Outline: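 HepG2 transiently transfected with GAL4-UAS multiplex reporter constructs, exposed 24 h; reporter RNA quantified by RT-PCR, 6-FAM labeling, HpaI digestion and capillary electrophoresis; internal background marker fitted upward versus DMSO.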

[16] = biological target: Bile acid receptor (Homo sapiens) (UniProt Q96RI1); experiment: ATG_FXR_TRANS: Attagene TRANS-FACTORIAL HepG2 Assay for Farnesoid X Receptor (FXR) (AID 2282979); details: HepG2 Attagene TRANS FXR-GAL4 reporter transcription;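 note: hits raise reporter mRNA above DMSO so AC50 marks FXR activation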
Bile acid receptor (Homo sapiens), sequence (Q96RI1 whole entry, looked up, the tested form may be a part): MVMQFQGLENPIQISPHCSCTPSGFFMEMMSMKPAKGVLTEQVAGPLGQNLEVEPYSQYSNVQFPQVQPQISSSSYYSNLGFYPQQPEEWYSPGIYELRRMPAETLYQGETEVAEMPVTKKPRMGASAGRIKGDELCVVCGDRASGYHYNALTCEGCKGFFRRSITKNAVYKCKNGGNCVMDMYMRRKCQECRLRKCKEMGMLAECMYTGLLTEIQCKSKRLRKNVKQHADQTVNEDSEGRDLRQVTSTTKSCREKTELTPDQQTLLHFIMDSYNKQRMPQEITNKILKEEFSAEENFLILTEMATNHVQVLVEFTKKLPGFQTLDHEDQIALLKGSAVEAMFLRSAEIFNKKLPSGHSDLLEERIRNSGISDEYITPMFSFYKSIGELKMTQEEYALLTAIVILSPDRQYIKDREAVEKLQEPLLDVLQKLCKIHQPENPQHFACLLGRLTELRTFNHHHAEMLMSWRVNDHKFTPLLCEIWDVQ
Outline: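 Transient transfection of HepG2 with multiplexed GAL4-UAS reporter units; exogenous FXR-GAL4 chimera. Dose 24 h → TriZol RNA → oligo(dT) RT → PCR, 6-FAM primer extension, HpaI cut → CE. Gain vs DMSO.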

[17] = biological target: Hepatocyte nuclear factor 4-alpha (Homo sapiens) (UniProt P41235); experiment: ATG_HNF4a_TRANS: Attagene TRANS-FACTORIAL HepG2 Assay for human Hepatocyte Nuclear Factor 4 alpha (HNF4a) (AID 2282982); details: HepG2 HNF4a transactivation reporter, mRNA readout
Hepatocyte nuclear factor 4-alpha (Homo sapiens), sequence (P41235 whole entry, looked up): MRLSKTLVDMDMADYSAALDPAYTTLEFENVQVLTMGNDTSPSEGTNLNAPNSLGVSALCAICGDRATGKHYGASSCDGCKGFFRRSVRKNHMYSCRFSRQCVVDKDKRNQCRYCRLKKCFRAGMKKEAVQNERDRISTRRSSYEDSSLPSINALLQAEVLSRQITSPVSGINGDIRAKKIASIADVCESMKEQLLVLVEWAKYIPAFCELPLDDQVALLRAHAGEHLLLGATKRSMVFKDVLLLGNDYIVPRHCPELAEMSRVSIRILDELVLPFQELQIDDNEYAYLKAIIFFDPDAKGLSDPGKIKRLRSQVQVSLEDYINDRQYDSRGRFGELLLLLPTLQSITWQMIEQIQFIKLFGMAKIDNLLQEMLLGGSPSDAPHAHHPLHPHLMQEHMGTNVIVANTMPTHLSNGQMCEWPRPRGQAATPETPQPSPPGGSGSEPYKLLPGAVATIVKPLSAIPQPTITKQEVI
Outline: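 Multiplexed reporter assay: transfected HepG2, 24 h exposure, total RNA → oligo(dT) RT → PCR → 6-FAM extension → HpaI digest → CE fluorescence. DMSO = negative control.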

[18] = biological target: Steroid hormone receptor ERR1 (Homo sapiens) (UniProt P11474); experiment: ATG_ERRa_TRANS: Attagene TRANS-FACTORIAL HepG2 Assay for human Estrogen-Related Receptor alpha (ERRa) (AID 2282971); details: HepG2 Attagene TRANS reporter, ERRa transactivation
Outline: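 Reporter transcript induction was quantified by RT-PCR and capillary electrophoresis of FAM-labelled, HpaI-cut products after 24 h treatment of HepG2 cells carrying transiently transfected GAL4-UAS reporter units and an exogenous ERRa-Gal4 fusion; activity scored as increase over DMSO.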

[19] = biological target: Oxysterols receptor LXR-alpha (Homo sapiens) (UniProt Q13133); experiment: ATG_LXRa_TRANS: Attagene TRANS-FACTORIAL HepG2 Assay for human Liver X Receptor alpha (LXRa) (AID 2282980); details: HepG2 Attagene TRANS reporter, LXRa transactivation
Outline: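 Transfect HepG2 with GAL4-UAS multiplex reporter constructs (TRANS format, chimeric receptor-GAL4); treat 24 h; extract RNA, reverse-transcribe, PCR-amplify, FAM-label, HpaI-digest; resolve fragments by capillary electrophoresis. Upward response vs DMSO.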

Measured: AC50

CCCCCOC(=O)c1ccccc1C(=O)OCCCCC
active: [3] 89.8 µM
not listed: [14] | [15] | [16] | [17] | [18] | [19]
inactive: all other assays above

CC(C)N(Cc1ccccc1)C(=O)C(C)(C)C
not listed: [5] | [8] | [9] | [10] | [17] | [18] | [19]
inactive: all other assays above

CCOC(=O)[C@]1(c2ccccc2)Oc2ccccc2[C@@H]1N
inactive: [4] | [15] | [8] | [16] | [17] | [11] | [12]
active: [1] 61.8 µM | [2] 15.6 µM | [3] 15.8 µM | [6] 41.9 µM | [13] 58.2 µM

O=P(OCCCl)(OCCCl)OCCCl
not listed: [5] | [9] | [11] | [14] | [19]
inactive: all other assays above

Cc1ccc([N+](=O)[O-])cc1
inactive: [1] | [2] | [3] | [4] | [5] | [6] | [9] | [12] | [13]

Nc1ccc(Cl)cc1N
active: [3] 27.3 µM | [6] 21 µM
not listed: [5] | [15] | [17] | [18]
inactive: all other assays above

Clc1ccc(C(c2ccc(Cl)cc2)C(Cl)Cl)cc1
active: [3] 15.7 µM | [5] 16.2 µM | [6] 56.2 µM
not listed: [14] | [17] | [18] | [19]
inactive: all other assays above

CNC(=O)Oc1cccc2c1OC(C)(C)C2
not listed: [7] | [8] | [9] | [16] | [18]
inactive: all other assays above

c1ccc2c(c1)oc1ccccc12
not listed: [5] | [14] | [15] | [16] | [17] | [18] | [19]
inactive: all other assays above
